This passage reports inhibition results from PubChem BioAssay.

Active and inactive are the calls of the source.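 The calls were made as follows: active = inhibition above the hit cutoff set in the earlier primary screen (cut at about 27% in these data); inactive = the rest.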

For this assay, the target named is Protein phosphatase methylesterase 1 (Homo sapiens) (UniProt Q9Y570). Nature of the assay: human PME-1 methylesterase inhibition confirmation – biochemical, fluorescence polarization, FP-Rh probe, triplicate (AID 2171).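 Also: 0% = enzyme with DMSO and 100% = wells lacking PME-1.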 The note with it: recombinant PME-1, FP-Rh probe fluorescence polarization; at 5.9 µM; hits give high values.
Sequence of Protein phosphatase methylesterase 1 (Homo sapiens) (Q9Y570 whole entry, looked up): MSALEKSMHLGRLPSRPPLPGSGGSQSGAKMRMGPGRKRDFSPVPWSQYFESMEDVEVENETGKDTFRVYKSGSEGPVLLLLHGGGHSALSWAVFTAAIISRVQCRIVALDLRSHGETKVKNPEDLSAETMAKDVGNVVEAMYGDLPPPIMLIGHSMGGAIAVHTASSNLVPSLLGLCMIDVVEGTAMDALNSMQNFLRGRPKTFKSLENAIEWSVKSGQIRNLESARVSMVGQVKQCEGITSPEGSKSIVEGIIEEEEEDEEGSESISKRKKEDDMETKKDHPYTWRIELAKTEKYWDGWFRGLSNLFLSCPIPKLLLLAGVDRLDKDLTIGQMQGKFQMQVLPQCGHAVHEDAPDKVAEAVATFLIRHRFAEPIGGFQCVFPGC
As usually defined, the inhibition is the change of the read-out against control, counted positive when it falls. In the case of `COc1ccccc1C(=O)NC(=S)Nc1cccc2cc(O)ccc12`, the inhibition was 17% (inactive).
Take `Cc1cc(C)c(NC(=O)COC(=O)c2cccc3c2C(=O)c2ccccc2C3=O)c(C)c1`: the inhibition was 42.1% (active).
As for `On1onc2c3cc(-c4ccccc4)nc3ccc21`, the inhibition was 49.3% (active).
As to `O=C(COC(=O)c1ccccc1Br)Nc1cc(S(=O)(=O)N2CCOCC2)ccc1N1CCCC1`, the inhibition was 52.1% (active).
With `CCn1c(CSc2nnc(-c3cccnc3)n2-c2ccccc2C)nc2cc(C(=O)O)ccc21`, the inhibition was 82% (active).
On to `Nc1ccc(O)c2c1C(=O)c1ccccc1C2=O`, for which the inhibition is 46.5% (active).
With `CCOC(=O)c1sc(N/N=C/c2cc(Br)c(O)c(OC)c2)nc1C`, the inhibition was 21.6% (inactive).
Take `Cc1ccc(-c2nc(Nc3ccccc3)n[nH]2)cc1`: the inhibition was 48.5% (active).
On to `Cc1ccc(O)c(N=CC2=C(O)c3ccccc3C2=O)c1`, for which the inhibition was 27.3% (active).
As to `Cc1ccc2[nH]c3c(N4CCc5ccccc5C4)ncnc3c2c1`, the inhibition is 30.5% (active).
With `Cc1[nH]c2c(C)cccc2c1CCNC(=O)c1ccc2c(c1[N+](=O)[O-])C(=O)c1ccccc1C2=O`, the inhibition is 75.1% (active).
In the case of `CCCn1c(CCC(=O)Nc2ccccc2Cc2ccccc2)nc2cc(S(=O)(=O)N3CCOCC3)ccc21` it was 45.4% (active).
On to `CCC1Sc2ccc(S(=O)(=O)CCC(=O)Nc3ccc(OC(F)(F)F)cc3)cc2NC1=O` (stereo not given), for which the inhibition is 17.3% (inactive).
Take `COc1cc(/C=N/NC(=O)c2ccc3c(c2)OCCO3)c(Br)c(Br)c1O`: the inhibition was 43% (active).
Then `COc1cc(/C=N/NC(=O)C(Cc2c[nH]c3ccccc23)NC(=O)OCc2ccccc2)cc([N+](=O)[O-])c1O` (stereo not given), with 15.4% (inactive); and `COc1cc(/C=C/c2ccc3cccc(O)c3n2)c(Br)cc1O`, with 27.5% (active); and `O=C(OCCN(C1=NS(=O)(=O)c2ccccc21)c1ccc(Cl)cc1)c1ccco1`, with 20.6% (inactive).
Take `CCC(=Nc1ccc(N)cc1)C1=C(O)C(C(=O)OC)C(C)(C)CC1=O` (stereo not given): the inhibition is 2.34% (inactive).
Turning to `CN(C)S(=O)(=O)c1cccc(NC(=O)c2cc([N+](=O)[O-])ccc2N2CCCCC2)c1`, the inhibition was 43.2% (active).
For `Cn1c(O)c(/C=N/NC(=O)c2cc3ccccc3cc2O)c2ccccc21`, the inhibition was 58.7% (active).
As to `Cc1ccc(S(=O)(=O)CCSc2cccc(C(=O)Nc3ccccc3C(=O)O)c2)cc1`, the inhibition was 35.8% (active).
Regarding `Cc1nn(-c2ccccc2)c(Cl)c1/C=N/Nc1ccc(S(=O)(=O)Nc2ccccc2C(=O)O)cc1[N+](=O)[O-]`, the inhibition is 22.1% (inactive).
In the case of `N#C/C(N=Nc1ccccc1O)=N\Nc1ccccc1O` it was 53.1% (active); in that of `Cc1ccc(OCCn2cc(/C=N/NC(=O)c3ccncc3)c3ccccc32)cc1`, 33.5% (active); in that of `O=S(=O)(c1ccc(-c2csc(Nc3ccc(Br)cc3)n2)cc1)N1CCCC1`, 16.5% (inactive).
Then `CCc1ccc(S(=O)(=O)/N=C2\C=C(Nc3ccc(C(=O)O)cc3)C(=O)c3ccccc32)cc1`, with 33.3% (active); and `Nc1cc2nsnc2cc1Br`, with 34.7% (active); and `Cc1cc2c(N=O)c(NO)ccc2[nH]1`, with 33.3% (active).
`COc1cc(OC)cc(C(=O)Oc2ccc(/C=N/Nc3nc4ccccc4s3)cc2OC)c1`: the inhibition was 24.3% (inactive).
`CCN(CC(=O)Nc1c(C(=O)OC)[nH]c2ccc(Cl)cc12)c1ccc2c(c1)OCO2`: the inhibition was 6.28% (inactive).
On to `COc1ccc(-c2sc(Nc3ccc(F)c(F)c3F)nc2CCC(=O)NN)cc1`, for which the inhibition was 24.1% (inactive).
In the case of `CCOc1ccc(/C=N/Nc2cc(N3CCOCC3)nc(C)n2)c(O)c1` it was 26.4% (active).
For the compound `Cc1[nH]n(-c2ccccc2)c(=O)c1N=Nc1c(O)cc(S(=O)(=O)N(C)C)c2ccccc12`, the inhibition was 74.3% (active).
Regarding `COc1cccc(NC(=O)Nc2ccc3c(c2)N(C)C(=O)CS3)c1`, the inhibition was 9.42% (inactive).
For the compound `O=C(N/N=C/c1c[nH]c2ccccc12)c1ccc([N+](=O)[O-])cc1Cl`, the inhibition was 20.6% (inactive).
Then `COc1ccc(/C=N/Nc2nc3ccccc3o2)cc1O`, with 29.9% (active); and `Nc1ccc(Nc2nc3ccccc3[nH]2)cc1`, with 43.7% (active); and `CCC(=O)NC(c1cccs1)c1cc([N+](=O)[O-])c2cccnc2c1O` (stereo not given), with 25.9% (inactive).
As to `Cc1noc(NS(=O)(=O)c2ccc(NC(=O)Nc3ccc(Cl)c(Cl)c3)cc2)c1C`, the inhibition was -8.57% (inactive).
In the case of `Cc1ncc(CO)c(/C=N/NC(=S)Nc2ccc(Cl)c(Cl)c2)c1O` it was 6.06% (inactive).
